# In PubChem BioAssay:
# Active and inactive are the calls of the source.
# What was measured:
# [1] = small molecules captured by biotinylated probe aFSTL3 – biochemical, small-molecule microarray, fluorescence 635/667, stem cell growth factor project, primary screen (AID 1064); conditions: higher = more signal;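 note: measures binding of the biotinylated anti-FSTL3 antibody to printed compounds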
# [2] = binders from COS7 lysate, DM2A8 probe, primary screen, torsin A project, cell lysate, small-molecule microarray, fluorescence 635/667 (AID 1065); conditions: higher = more signal, COS7 lysate expressing mutant human TOR1A
# [3] = small molecules captured by biotinylated probe aFGF2 – biochemical, small-molecule microarray, fluorescence 635/667, stem cell growth factor project, primary screen (AID 1067); conditions: higher = more signal;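 note: measures binding of biotinylated aFGF2 protein to printed compounds on slides; z-score merges feature fluorescence and signal-to-noise across triplicate slides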
# [4] = small molecules captured by biotinylated probe aFGF10 – biochemical, small-molecule microarray, fluorescence 635/667, stem cell growth factor project, primary screen (AID 1071); conditions: higher = more signal;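 note: score merges 667 nm spot intensity and signal to noise from triplicate slides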
# [5] = target: Neurogenic locus notch homolog protein 2 (Homo sapiens) (UniProt Q04721); experiment: small molecules binding Notch2 protein – biochemical, small-molecule microarray, 635 nm fluorescence, stem cell growth factors, primary screen (AID 1073); conditions: higher = more signal
# [6] = target: Pro-neuregulin-1, membrane-bound isoform (Homo sapiens) (UniProt Q02297); experiment: small molecules binding neuregulin-1 protein – biochemical, small-molecule microarray, fluorescence 635/667, psychiatric disease protein project, primary screen (AID 1075); conditions: NRG1 binding, 635 nm fluorescence, higher = more signal;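 note: score combines 667 nm spot fluorescence with signal to noise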
# [7] = test system: Neuregulin-1 EGF-like domain; experiment: small molecules binding NRG1 EGF domain – biochemical, small-molecule microarray, 635 nm fluorescence, primary screen (AID 1081); conditions: higher = more signal;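 note: binding of the protein to compounds printed on small-molecule microarray slides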
# [8] = FRG1 expression reporter modulators in myotubes – cell-based, C2C12 myotubes, firefly/Renilla luciferase, luminescence, FRG1 inhibition for FSHD, primary screen (AID 1084); conditions: FRG1 promoter luciferase, higher = more signal, called active from +8 up or from −8 down
# [9] = small molecules captured by biotinylated probe aFST – biochemical, small-molecule microarray, fluorescence 635/667, stem cell growth factor project, primary screen (AID 1086); conditions: higher = more signal;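 note: score merges 667 nm fluorescence with signal-to-noise of each printed compound spot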
# [10] = binders of probe aHhip on microarray, primary screen, stem cell growth factor project, biochemical, small-molecule microarray, fluorescence 635/667 (AID 1087); conditions: higher = more signal;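 note: score merges spot fluorescence at 667nm with spot signal to noise ratio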
# [11] = test system: PRMT1 (protein arginine N-methyltransferase 1); experiment: small molecules binding arginine methyltransferase PRMT1 – biochemical, small-molecule microarray, 635 nm fluorescence, primary screen (AID 1088); conditions: higher = more signal;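 note: binding of Prmt1 protein to compounds spotted on small-molecule microarray slides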
# [12] = growth effects on S. cerevisiae YJM789 – YJM789 clinical isolate, OD600, 24 h, basal, primary screen (AID 1089); conditions: higher = more signal, called active from +8 up or from −8 down;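 note: growth of clinical yeast isolate S. cerevisiae YJM 789 seeded 1000 cells per well; test concentration not given here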
# [13] = S. pombe growth modifiers, basal conditions – strain 972, OD600, 24 h, no modulator, primary screen (AID 1090);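 note: basal condition with compound alone and no growth modifier present; test concentration not given here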; conditions: S. pombe 972 growth, higher = more signal, called active from +8 up or from −8 down
# [14] = budding yeast growth modifiers under rapamycin – strain BY4716, OD600, 96 h, primary screen (AID 1091); note: test concentration not given here; conditions: S. cerevisiae BY4716 + rapamycin, higher = more signal, called active from +8 up or from −8 down
# [15] = target: Torsin-1A-interacting protein 2 (Homo sapiens) (UniProt Q8NFQ8); experiment: small molecules binding lysate-expressed LULL1 – cell lysate, human LULL1 lysate, 635/667 nm fluorescence, primary screen (AID 1092); conditions: small-molecule microarray, hLULL1 lysate binding, 635 nm fluorescence; higher = more signal;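 note: probe is lysate of COS7 cells overexpressing human LULL1; score merges per-feature 667 nm fluorescence with signal-to-noise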
# [16] = optical density change of DRC41 E. coli – strain DRC41, OD650, 24 h, E. coli filamentation project, primary screen (AID 1093);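 note: MC1000 strain lacking acrAB efflux and sulA so SOS filamentation is blocked; test concentration not given here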; conditions: E. coli DRC41 growth, higher = more signal, called active from +8 up or from −8 down
# [17] = probe aLefty2 binding to arrayed compounds – biochemical, biotinylated probe, 635/667 nm fluorescence, primary screen (AID 1094); conditions: small-molecule microarray, higher = more signal;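 note: score merges spot fluorescence near 667 nm with spot signal-to-noise ratio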
# [18] = test system: Noggin (protein binding on small-molecule microarray); experiment: small molecules binding Noggin protein – biochemical, 635/667 nm fluorescence, primary screen (AID 1095); conditions: 635 nm fluorescence, higher = more signal;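 note: score merges 667 nm feature fluorescence with signal to noise over triplicate slides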
# [19] = target: Neurogenic locus notch homolog protein 3 (Homo sapiens) (UniProt Q9UM47); experiment: small molecules binding NOTCH3 protein – biochemical, 635/667 nm fluorescence, primary screen (AID 1096); conditions: small-molecule microarray, 635 nm fluorescence, higher = more signal
# [20] = probe aEGFR binding to arrayed compounds – biochemical, biotinylated probe, 635/667 nm fluorescence, primary screen (AID 1097); conditions: small-molecule microarray, higher = more signal;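 note: probe is a biotinylated anti-EGFR antibody binding compounds printed on slides; score combines fluorescence near 667 nm and signal to noise of each spot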
# Chain of Torsin-1A-interacting protein 2 (Homo sapiens) (Q8NFQ8 whole entry, looked up): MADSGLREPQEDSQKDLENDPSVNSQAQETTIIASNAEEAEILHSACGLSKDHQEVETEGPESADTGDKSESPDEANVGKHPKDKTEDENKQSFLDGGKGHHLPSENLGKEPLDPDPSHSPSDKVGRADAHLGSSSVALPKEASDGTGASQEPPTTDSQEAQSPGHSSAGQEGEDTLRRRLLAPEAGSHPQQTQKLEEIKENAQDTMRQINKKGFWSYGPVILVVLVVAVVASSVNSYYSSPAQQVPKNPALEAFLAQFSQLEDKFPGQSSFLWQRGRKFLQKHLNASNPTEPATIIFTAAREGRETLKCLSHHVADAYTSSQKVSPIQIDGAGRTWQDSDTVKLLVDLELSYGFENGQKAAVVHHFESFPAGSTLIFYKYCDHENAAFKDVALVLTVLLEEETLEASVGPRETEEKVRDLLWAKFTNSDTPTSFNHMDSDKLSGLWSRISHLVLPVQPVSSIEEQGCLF
# Chain of Neurogenic locus notch homolog protein 3 (Homo sapiens) (Q9UM47 whole entry, looked up): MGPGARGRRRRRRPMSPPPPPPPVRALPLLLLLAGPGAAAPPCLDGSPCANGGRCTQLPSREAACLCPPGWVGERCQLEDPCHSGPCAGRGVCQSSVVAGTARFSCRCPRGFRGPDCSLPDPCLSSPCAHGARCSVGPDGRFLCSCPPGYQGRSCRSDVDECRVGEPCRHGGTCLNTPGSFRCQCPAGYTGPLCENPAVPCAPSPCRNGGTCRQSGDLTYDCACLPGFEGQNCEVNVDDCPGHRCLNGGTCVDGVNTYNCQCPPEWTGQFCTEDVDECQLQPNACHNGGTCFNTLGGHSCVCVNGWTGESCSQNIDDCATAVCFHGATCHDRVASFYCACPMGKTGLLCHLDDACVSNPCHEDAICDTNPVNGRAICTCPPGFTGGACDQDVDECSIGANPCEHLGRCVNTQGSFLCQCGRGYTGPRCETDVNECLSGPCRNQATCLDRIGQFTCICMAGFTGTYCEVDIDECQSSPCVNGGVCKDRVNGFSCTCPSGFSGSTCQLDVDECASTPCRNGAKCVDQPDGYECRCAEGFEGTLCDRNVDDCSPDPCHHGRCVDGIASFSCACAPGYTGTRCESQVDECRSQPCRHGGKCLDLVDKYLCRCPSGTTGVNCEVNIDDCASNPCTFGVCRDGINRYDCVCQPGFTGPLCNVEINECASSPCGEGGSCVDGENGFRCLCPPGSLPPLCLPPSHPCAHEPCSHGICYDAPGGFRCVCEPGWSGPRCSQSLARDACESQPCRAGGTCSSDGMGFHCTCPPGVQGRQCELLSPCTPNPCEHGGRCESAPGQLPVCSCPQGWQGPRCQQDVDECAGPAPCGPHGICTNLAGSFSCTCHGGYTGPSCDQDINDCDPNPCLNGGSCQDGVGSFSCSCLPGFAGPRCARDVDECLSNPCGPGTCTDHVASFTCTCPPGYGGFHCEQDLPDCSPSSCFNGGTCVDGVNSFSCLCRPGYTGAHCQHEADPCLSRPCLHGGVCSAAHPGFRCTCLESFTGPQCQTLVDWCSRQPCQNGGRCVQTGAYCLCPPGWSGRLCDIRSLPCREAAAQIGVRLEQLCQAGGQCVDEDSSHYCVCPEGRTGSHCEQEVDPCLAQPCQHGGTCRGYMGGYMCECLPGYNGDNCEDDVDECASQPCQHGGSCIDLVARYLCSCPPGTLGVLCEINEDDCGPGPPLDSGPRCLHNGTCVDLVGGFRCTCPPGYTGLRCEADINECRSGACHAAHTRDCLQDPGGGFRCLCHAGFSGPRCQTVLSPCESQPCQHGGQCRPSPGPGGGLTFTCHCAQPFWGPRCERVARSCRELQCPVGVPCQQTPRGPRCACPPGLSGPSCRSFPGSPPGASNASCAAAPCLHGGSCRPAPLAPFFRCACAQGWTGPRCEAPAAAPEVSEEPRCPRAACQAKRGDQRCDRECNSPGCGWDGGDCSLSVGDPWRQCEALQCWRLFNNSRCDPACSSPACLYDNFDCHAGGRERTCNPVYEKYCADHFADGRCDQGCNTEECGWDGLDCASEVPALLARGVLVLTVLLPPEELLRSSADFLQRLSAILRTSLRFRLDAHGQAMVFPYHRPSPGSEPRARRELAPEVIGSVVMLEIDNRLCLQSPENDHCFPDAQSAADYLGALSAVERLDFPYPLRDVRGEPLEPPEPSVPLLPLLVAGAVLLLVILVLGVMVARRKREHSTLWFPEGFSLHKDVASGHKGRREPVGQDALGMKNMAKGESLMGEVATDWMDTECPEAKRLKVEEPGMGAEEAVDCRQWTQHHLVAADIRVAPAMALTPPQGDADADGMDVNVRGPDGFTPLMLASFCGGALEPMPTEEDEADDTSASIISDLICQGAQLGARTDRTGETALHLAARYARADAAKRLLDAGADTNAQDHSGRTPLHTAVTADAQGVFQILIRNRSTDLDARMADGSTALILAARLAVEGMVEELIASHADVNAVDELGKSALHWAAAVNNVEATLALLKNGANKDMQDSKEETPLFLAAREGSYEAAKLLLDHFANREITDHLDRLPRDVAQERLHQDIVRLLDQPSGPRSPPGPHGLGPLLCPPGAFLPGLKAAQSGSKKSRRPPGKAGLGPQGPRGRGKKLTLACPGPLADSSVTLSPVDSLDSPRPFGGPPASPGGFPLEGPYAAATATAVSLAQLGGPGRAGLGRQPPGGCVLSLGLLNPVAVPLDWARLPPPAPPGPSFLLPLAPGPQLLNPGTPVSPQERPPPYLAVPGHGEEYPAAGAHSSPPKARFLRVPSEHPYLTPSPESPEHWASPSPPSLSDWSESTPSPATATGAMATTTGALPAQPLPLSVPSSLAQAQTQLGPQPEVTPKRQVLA
# Chain of Pro-neuregulin-1, membrane-bound isoform (Homo sapiens) (Q02297 whole entry, looked up, the tested form may be a part, canonical isoform): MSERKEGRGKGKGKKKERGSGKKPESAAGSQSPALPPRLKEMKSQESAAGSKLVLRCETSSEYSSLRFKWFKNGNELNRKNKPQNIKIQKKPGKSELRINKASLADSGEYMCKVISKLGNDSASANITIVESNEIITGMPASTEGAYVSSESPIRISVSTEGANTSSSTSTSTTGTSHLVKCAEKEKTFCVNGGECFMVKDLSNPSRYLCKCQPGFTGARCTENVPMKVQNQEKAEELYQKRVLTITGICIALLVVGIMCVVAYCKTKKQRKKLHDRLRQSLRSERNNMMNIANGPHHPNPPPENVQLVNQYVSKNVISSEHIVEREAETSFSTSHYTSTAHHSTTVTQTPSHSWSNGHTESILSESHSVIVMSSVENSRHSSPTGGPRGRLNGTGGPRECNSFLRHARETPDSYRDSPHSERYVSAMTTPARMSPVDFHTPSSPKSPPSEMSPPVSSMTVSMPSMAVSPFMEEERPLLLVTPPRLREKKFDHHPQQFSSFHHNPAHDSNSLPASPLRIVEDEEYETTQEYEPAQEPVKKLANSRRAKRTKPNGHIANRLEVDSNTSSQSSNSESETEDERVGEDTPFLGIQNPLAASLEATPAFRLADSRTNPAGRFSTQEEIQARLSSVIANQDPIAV
SMILES,composite z-score [1],composite z-score [2],composite z-score [3],composite z-score [4],composite z-score [5],composite z-score [6],composite z-score [7],z-score [8],composite z-score [9],composite z-score [10],composite z-score [11],z-score [12],z-score [13],z-score [14],composite z-score [15],z-score [16],composite z-score [17],composite z-score [18],composite z-score [19],composite z-score [20]
CC(CCN1CCCCc2nc(C)c(C)cc21)=NOC[C@@H](O)[C@H]1O[C@@H]2OC(C)(C)O[C@@H]2[C@H]1O,-0.368,0.454,-0.138,0.188,-0.224,0.459,0.0465,0.442 (inactive),-0.346,-0.136,0.908,-1.58 (inactive),0.186 (inactive),-0.164 (inactive),-0.428,0.579 (inactive),-0.225,1.07,0.218,-0.0179
CCOC(=O)[C@H](CC(C)C)NC(=O)CCC1CC(OC(=O)NCc2ccc3c(c2)OCO3)CC2(CCCC(COC(=O)NCCOc3ccccc3)O2)O1 (stereo not given in full),-0.538,0.143,-0.11,0.652,1.36,0.843,0.943,0.929 (inactive),0.0762,0.276,1.17,-0.337 (inactive),0.774 (inactive),-0.211 (inactive),1.68,0.097 (inactive),-0.0928,0.878,1.11,-0.013
COc1ccc(COC(=O)NN=C2C[C@@H](O)[C@@H](O)[C@@H]3[C@@H]4C(=O)N([C@@H](C)c5ccccc5)C(=O)[C@@H]4CC[C@@H]23)cc1,-0.513,0.419,-0.114,0.042,0.199,0.0605,-0.38,0.497 (inactive),0.275,-0.0994,-0.0948,-0.735 (inactive),0.207 (inactive),-0.206 (inactive),-0.0022,0.918 (inactive),0.0378,0.574,0.128,-0.103
O=C1C2=CC[C@H]3C(=O)N(Cc4ccccc4)C(=O)[C@H]3[C@H]2[C@H](O)[C@@H]2O[C@H]12,-0.291,-0.339,-0.132,0.011,0.0297,-0.0087,0.281,6.64 (inactive),-0.351,0.176,0.0864,-0.733 (inactive),-2.12 (inactive),-0.213 (inactive),-1.23,-0.559 (inactive),-0.185,-0.0873,-0.95,-0.125
CCCNC(=O)OC[C@H]1O[C@H](CCON=C[C@@H](C)[C@H](OCc2ccccc2)C(C)C)C=C[C@@H]1Oc1ccc(OC)cc1,-0.273,0.729,-0.161,0.416,-0.566,-0.645,-0.814,-0.748 (inactive),-0.307,-0.0346,-0.295,-2.24 (inactive),-1.52 (inactive),-0.25 (inactive),-0.605,-1.13 (inactive),-0.0753,-0.0593,-0.942,-0.141
